The values that follow come from PubChem BioAssay (NCATS).

One experiment deals with HEK293T. Briefly: qHTS assay to identify novel small-molecules to repurpose for Merkel cell carcinoma treatment (AID 1296009). Also: nearly all actives have a fitted effect of over 60% in size. The note with it: MCC and control cell lines, CellTiter-Glo viability, 72 h; series mostly up to 44.8 µM. In short, it runs like this: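 qHTS format: cells treated with library compounds in DMSO across 8 (NPC) or 11 (MIPE) concentrations. Readout after 72 hr at 37 degree celsius was CellTiter-Glo luminescence.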

A further experiment concerns C33A. Nature of the experiment: Primary qHTS to identify gynecologic anti-cancer compounds using libraries of approved drugs and bioactive compounds (AID 1345084). Also: % is scaled to controls: 0 for no effect and ±100 for the full control effect; nearly all actives have a fitted effect of over 55% in size. The settings on record: Gynecologic cancer cell panel viability, ATPlite luminescence, 48 h; series mostly up to 57.5 µM. In short, it runs like this: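 48 h compound exposure at 37 C, 5% CO2; five-point qHTS. ATPlite luminescence readout of cell ATP.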

Records with an inconclusive call do not appear. Activity calls are given as the source filed them. Calls follow the shape of the dose curve; as a rule, active = well fitted curve in the direction sought with a large enough effect; inconclusive = small, poorly fitted or top-dose-only effect, or another doubt; inactive = no such curve, though single readings can be large; an effect the other way counts as inactive or inconclusive. Where a SMILES comes first, the peptide text is derived from it. [ ]: non-standard residue; d: D form. PhLac = O=C(O)[CH](O)Cc1ccccc1; NMeV = CN[CH](C(=O)O)C(C)C

For the compound `CO[C@@H]1CC[C@H](OC[C@]2(COC(=O)c3ccc(C)[nH]3)[C@H](OC(C)=O)CC[C@@]3(C)[C@@H]4CC=C(C)[C@@H](C5=C(O)C(=O)OC5O)[C@]4(C)CC[C@@H]32)O[C@H]1C` (stereo partly specified), the Potency result in the experiment with HEK293T and with C33A was “inactive” throughout.
Consider `C[C@@H]1CCC2C(C)(C)[C@H](O)CC[C@]2(C)[C@@]12Cc1c(O)cc3c(c1O2)CN(CCO)C3=O` (stereo partly specified), for which the Potency entry with HEK293T and with C33A was “inactive” throughout.
Take `C[C@@H]1C(=O)O[C@H]2CC34[C@H]5C[C@@H](C(C)(C)C)C36[C@@H](OC(=O)[C@@H]6O)O[C@@]4(C(=O)O5)[C@]21O` (stereo partly specified): the Potency entry with HEK293T and with C33A was “inactive” in each case.
Regarding `O=C1NC(Cc2ccc(O)cc2)C(=O)N2CCCC12` (stereo unspecified), the Potency entry in the experiment on HEK293T and with C33A was “inactive” in each case.
On to `COc1cc(C2Oc3c(O)cc(CCCO)cc3C2CO)ccc1O[C@H]1O[C@H](C)[C@@H](O)[C@H](O)[C@@H]1O` (stereo partly specified), for which the Potency entry with HEK293T and in the experiment on C33A was “inactive” each time.
As for `CN1C(=O)c2ccccc2-n2c(nc3ccccc3c2=O)/C1=C/c1ccccc1`, the Potency result in the experiment with HEK293T and in the experiment on C33A was “inactive” in each case.
As to `C[C@@H]1O[C@@H](O[C@H]2[C@H](OC(=O)C34CCC(C)(C)CC3C3=CCC5C6(C)CC(O)C(O[C@@H]7O[C@H](CO)[C@@H](O)[C@H](O)[C@H]7O)C(C)(C(=O)O)C6CCC5(C)C3(CO)CC4)O[C@H](C)[C@H](O)[C@@H]2O)[C@H](O)[C@H](O)[C@H]1O[C@@H]1OC[C@@H](O)[C@H](O)[C@H]1O` (stereo partly specified), in the experiment with HEK293T, the outcome was “inactive [at 9.27 µM]”. The activity change, negative = cytotoxicity with C33A was 7.58% [at 11.6 µM] (inactive).
As for `CC(C)C(C(=O)N1CCCC1C(=O)O)N(C)C(=O)C(O)Cc1ccccc1` (stereo unspecified) (H-[PhLac]-[NMeV]-Pro-OH; configuration not given here), the Potency result in the experiment with HEK293T and in the experiment on C33A was “inactive” each time.
As to `C[C@@H]1O[C@@H](O[C@H]2[C@H](O[C@H]3CC[C@@]4(C)C(CC[C@]5(C)C4CC=C4[C@@H]6CC(C)(C)CC[C@]6(C(=O)O)CC[C@]45C)[C@]3(C)CO)OC[C@H](O)[C@@H]2O)[C@H](O)[C@H](O[C@@H]2OC[C@@H](O)[C@H](O)[C@H]2O)[C@H]1O` (stereo partly specified), in the experiment with HEK293T, the outcome was “inactive [at 9.27 µM]”. For the same compound, the activity change, negative = cytotoxicity with C33A was -12% [at 11.6 µM] (inactive).
With `COCCN(C)Cc1ccc2nc3sc(C(=O)N(C)C4CCCCC4)cn3c2c1`, the Potency result in the experiment on HEK293T and in the experiment with C33A was “inactive” each time.
For the compound `CC1(C)CC2C3=CCC4C5(C)CCC(OC6OC(CO)C(O)C(OC7OC(CO)C(O)C(OC8OC(CO)C(O)C(OC9OC(COC%10OC(CO)C(O)C(O)C%10O)C(O)C(O)C9O)C8O)C7O)C6O)C(C)(C)C5CCC4(C)C3(C)CCC2(C(=O)O)CC1O` (stereo unspecified), in the experiment on HEK293T, the outcome is “inactive [at 9.27 µM]”. Besides, in the experiment on C33A, the activity change, negative = cytotoxicity was 6.53% [at 6.55 µM] (inactive).
Take `O=C(/C=C/c1ccc(O)c(O)c1)OCc1ccccc1O[C@@H]1O[C@H](CO)[C@@H](O)[C@H](O)[C@H]1O`: the Potency result in the experiment with HEK293T and in the experiment on C33A was “inactive” each time.
As for `CCOc1ccc(-c2ccc(Cn3c(CC(C)(C)C(=O)O)c(SC(C)(C)C)c4cc(OCc5ccc(C)cn5)ccc43)cc2)cn1`, the Potency result in the experiment on HEK293T and in the experiment with C33A was “inactive” in each case.
On to `COC(=O)C1=CO[C@@H](O[C@@H]2O[C@H](CO)[C@@H](O)[C@H](O)[C@H]2O)[C@@H]2[C@@H](C)[C@@H](O)C[C@H]12`, for which the Potency entry with HEK293T and with C33A was “inactive” throughout.
As for `OC[C@H]1O[C@@H](Oc2cc(O)cc(-c3cc4ccc(O)cc4o3)c2)[C@H](O)[C@@H](O)[C@@H]1O`, the Potency result with HEK293T and with C33A was “inactive” throughout.
Take `CC1(C)CC2C(C1)C1(C)CCC13OC3(CO)C2O` (stereo unspecified): the Potency result in the experiment with HEK293T and in the experiment with C33A was “inactive” throughout.
As to `C/C(=C\CO)CC/C=C(\C)C(=O)O[C@H]1[C@H](OC2OC=C(C(=O)O)C3CCC(C)(O)C23)O[C@H](CO)[C@@H](O)[C@@H]1O` (stereo partly specified), the Potency result in the experiment on HEK293T and in the experiment with C33A was “inactive” each time.
For `COc1ccc(C)c2sc(NC(=O)c3ccncc3)nc12`, the Potency result with HEK293T and in the experiment on C33A was “inactive” throughout.
As to `O=c1c2cccnc2n(-c2cccc([N+](=O)[O-])c2)c(=O)n1Cc1ccncc1`, the Potency entry in the experiment on HEK293T and with C33A was “inactive” each time.
As to `CC1(C)CCC2(C(=O)OC3OC(COC4OC(CO)C(O)C(O)C4O)C(O)C(O)C3O)CCC3(C)C(=CCC4C5(C)CCC(O)C(C)(C(=O)O)C5CCC43C)C2C1O` (stereo unspecified), the outcome in the experiment with HEK293T was “inactive [at 9.27 µM]”. For the same compound, the activity change, negative = cytotoxicity in the experiment with C33A is 2.23% [at 11.6 µM] (inactive).
For the compound `CC1(C)NC2N(C1=O)c1ccccc1C2(O)CC(C(=O)O)n1cnc2ccccc2c1=O` (stereo unspecified), the Potency result in the experiment on HEK293T and with C33A was “inactive” throughout.
In the case of `C/C(=C/CCC(CO)C1CCC2(C)C3CCC4C(C)(C)C(OC5OC(CO)C(O)C(O)C5O)CC(O)C45CC35CCC12C)COC1OC(CO)C(O)C(O)C1O` (stereo unspecified), the Potency entry in the experiment with HEK293T and in the experiment with C33A was “inactive” throughout.
For the compound `CNC(=O)[C@H]1O[C@@H](n2cnc3c(NCc4ccc(N)c(I)c4)ncnc32)[C@H](O)[C@@H]1O`, in the experiment on HEK293T, the outcome was “inactive [at 9.27 µM]”. Besides, the activity change, negative = cytotoxicity with C33A is 17.6% [at 11.6 µM] (inactive).
